Bioassay records from PubChem BioAssay.
A selection: hits, their analogues and other compounds. The true share with any hit is near 1.3%.
COUP-TFII inh – inhibitors of human COUP-TFII (NR2F2). AID 686940. P24468. inhibition, % at 8.6 µM. HEK293T NGFI-A luciferase reporter, luminescence. actives 0.7% (n = 370,000);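 active means inhibition above a per-plate cutoff, mean inhibition of test wells between control levels plus 3 SD, cut at about 38% in these data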;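 further: cells cotransfected with COUP-TFII expression vector driving the NGFI-A reporter; 0% = median of COUP-TF2 test wells and 100% = reporter-only cells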
NCOA2 inhibitor – inhibits human steroid receptor coactivator 2 | AID 651957 | inhibition, % at 9 µM | actives 0.17% (n = 370,000) | Q15596 | HEK293 GAL4-SRC2 luciferase reporter, luminescence;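 active means inhibition above the mean inhibition of all tested compounds plus 3 SD, set per campaign, cut at about 52% in these data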;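 further: 0% = DMSO treated cells and 100% = cells given Gossypol at 36 µM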
NCOA1 inh – human NCOA1 inhibition | Q15788 | HEK293 GAL4-SRC1 luciferase reporter, luminescence | inhibition, % at 3.6 µM | actives 0.12% (n = 360,000) | AID 588354;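 active means inhibition above the campaign mean plus 3 SD, with each screening campaign given its own cutoff, cut at about 60% in these data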;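 further: 0% = DMSO treated cells and 100% = gossypol at 36 µM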
SRC3 inh – inhibitors of human steroid receptor coactivator 3 (SRC3); Q9Y6Q9; inhibition, % at 3.6 µM; HEK293 GAL4-SRC3 luciferase reporter, luminescence; actives 0.17% (n = 360,000);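 active means inhibition above a per-campaign cutoff, the mean of all compounds plus 3 SD, cut at about 60% in these data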;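 further: 0% = DMSO-treated cells and 100% = gossypol-treated cells at 36 µM; higher means less SRC3-driven luciferase light from the GAL4 reporter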
Target sequence (Q9Y6Q9 whole entry, looked up, the tested form may be a part): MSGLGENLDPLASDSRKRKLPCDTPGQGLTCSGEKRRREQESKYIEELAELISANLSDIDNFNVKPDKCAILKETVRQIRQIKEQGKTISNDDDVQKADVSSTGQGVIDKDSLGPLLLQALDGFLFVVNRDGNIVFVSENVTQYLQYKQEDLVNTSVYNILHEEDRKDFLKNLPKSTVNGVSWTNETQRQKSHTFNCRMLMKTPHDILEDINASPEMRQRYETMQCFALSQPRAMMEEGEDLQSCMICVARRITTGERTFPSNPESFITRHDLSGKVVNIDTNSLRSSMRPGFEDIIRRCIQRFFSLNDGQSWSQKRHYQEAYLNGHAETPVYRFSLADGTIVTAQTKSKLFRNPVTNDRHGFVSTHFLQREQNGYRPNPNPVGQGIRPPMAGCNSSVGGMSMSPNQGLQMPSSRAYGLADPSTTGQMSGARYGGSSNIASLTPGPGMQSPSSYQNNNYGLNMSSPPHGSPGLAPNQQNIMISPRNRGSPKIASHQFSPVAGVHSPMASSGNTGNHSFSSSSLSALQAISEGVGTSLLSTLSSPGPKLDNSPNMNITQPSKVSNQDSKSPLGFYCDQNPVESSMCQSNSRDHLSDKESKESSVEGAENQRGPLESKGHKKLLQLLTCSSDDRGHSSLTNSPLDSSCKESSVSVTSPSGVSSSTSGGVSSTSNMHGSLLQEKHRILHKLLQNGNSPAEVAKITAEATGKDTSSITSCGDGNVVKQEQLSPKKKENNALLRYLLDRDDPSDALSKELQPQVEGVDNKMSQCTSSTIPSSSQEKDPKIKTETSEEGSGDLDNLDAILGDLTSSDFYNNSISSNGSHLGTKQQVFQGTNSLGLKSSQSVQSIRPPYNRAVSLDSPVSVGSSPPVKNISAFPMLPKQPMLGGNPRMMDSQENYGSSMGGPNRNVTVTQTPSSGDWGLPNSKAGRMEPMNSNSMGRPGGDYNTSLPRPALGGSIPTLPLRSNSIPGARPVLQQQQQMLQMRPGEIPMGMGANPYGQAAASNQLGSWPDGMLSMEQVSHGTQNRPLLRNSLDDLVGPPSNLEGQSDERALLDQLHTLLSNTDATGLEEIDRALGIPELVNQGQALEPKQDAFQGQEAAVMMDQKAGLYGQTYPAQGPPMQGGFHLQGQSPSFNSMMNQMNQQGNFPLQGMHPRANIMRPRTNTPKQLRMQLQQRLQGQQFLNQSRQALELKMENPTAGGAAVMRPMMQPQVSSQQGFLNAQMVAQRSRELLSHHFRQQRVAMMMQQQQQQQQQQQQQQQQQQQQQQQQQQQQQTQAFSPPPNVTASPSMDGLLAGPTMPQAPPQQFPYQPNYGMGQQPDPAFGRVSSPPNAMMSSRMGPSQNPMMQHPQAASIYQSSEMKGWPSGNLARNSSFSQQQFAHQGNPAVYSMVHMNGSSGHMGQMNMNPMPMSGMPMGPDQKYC
LRH-1 inv ag – suppresses constitutive activity of human LRH-1. inhibition, % at 3.6 µM. HEK293T StAR-luciferase reporter, LRH-1 transfected, 24 h. actives 0.13% (n = 360,000);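 active means inhibition above the mean inhibition of all tested compounds plus 3 SD, cut at about 73% in these data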;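 further: 0% = DMSO wells and 100% = reporter-only cells lacking LRH-1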
Gli-Sufu antag – antagonists of Gli-Sufu signaling | Sufu-KO-LIGHT fibroblasts, Gli luciferase reporter luminescence | inhibition, % at 5 µM | actives 0.74% (n = 340,000) | AID 588413;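 active means inhibition above about 55%, limit read from the data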;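 further: 0% = DMSO-treated cells and 100% = wells with medium but no cells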
Gli-Sufu confirm – Gli-SUFU antagonism confirmation, single concentration. shares compounds with Gli-Sufu antag. Sufu-KO-LIGHT cells, Gli luciferase reporter, luminescence. inhibition, % at 5 µM. actives 40% (n = 2,500). AID 602428;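 active means mean inhibition at 5 µM reaching about 45%, limit read from the data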;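 further: plate controls were DMSO-treated cells for no effect and wells lacking cells for full effect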
SufuKO cytotox – cytotoxic in Gli-SUFU antagonist counter-screen. shares compounds with Gli-Sufu antag. Sufu-KO-LIGHT cells cytotoxicity, ATP luminescence. cytotoxicity, % at 5 µM. actives 32% (n = 2,500). AID 651994;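 active means mean cytotoxicity at 5 µM above about 25%, limit read from the data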;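 further: cells exposed to compound overnight for roughly 16 to 18 hours; plate controls were DMSO wells with cells for no effect and medium without cells for full effect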
Wnt3a counter – Wnt3a reporter inhibition counter-screen. inhibition, % at 6.25 µM. shares compounds with Gli-Sufu antag. actives 20% (n = 2,500). AID 651995. Wnt-LIGHT cells, Wnt3a-driven luciferase reporter, luminescence;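 active means mean inhibition above about 25%, limit read from the data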
The depositor's hits bear a star; . = no result given.

SMILES	COUP-TFII inh	NCOA2 inhibitor	NCOA1 inh	SRC3 inh	LRH-1 inv ag	Gli-Sufu antag	Gli-Sufu confirm	SufuKO cytotox	Wnt3a counter
O=Cc1coc([B-](F)(F)F)c1	-19	-22	.	.	.	.	.	.	.
CCOC(=O)c1c(NC(=O)C[n+]2ccc(Cc3ccccc3)cc2)sc(C)c1C	11	2	-3	11	13	52	36	15	6
COC(=O)[C@]12C[C@H](CC(=O)N3CCN(C(=O)C4CC4)CC3)C(=O)N(Cc3ccc4c(c3)OCO4)C1=C[C@H](COCc1ccccc1)O[C@@H]2C	10	6	.	.	.	.	.	.	.
COC(=O)[C@]12C[C@H](CC(=O)N3CCSCC3)C(=O)N(Cc3ccccc3)C1=C[C@H](C1CCCC1)O[C@@H]2C	9	16	.	.	.	.	.	.	.
CCOC(=O)C1=CCN(S(=O)(=O)c2ccc(F)cc2)C1c1ccc(Cl)cc1 (stereo not drawn)	-3	7	.	.	.	.	.	.	.
COC(=O)C[C@@H]1CC[C@H]2[C@@H](COc3ccc(NC(=O)c4cc(C)on4)cc3C(=O)N2C)O1	12	2	.	.	.	.	.	.	.
CCO[C@@H]1OC(C(=O)NCc2nc3ccccc3[nH]2)=C[C@H](C(C)(C)C)[C@H]1CCCO	-99	28	-2	26	12	51	58*	60*	-51
Cc1csc(NC(=O)c2cc3c(s2)CCC3)n1	-10	-3	-101	-80	-121	62*	-62	12	-1
Cc1ccccc1CN1[C@@H](C)[C@H](c2ccccc2)Oc2cccc(NCC(C)C)c2S1(=O)=O	26	-14	.	.	.	.	.	.	.
COc1ccc(C=NN(C)C(=O)Nc2cccc(Cl)c2)cc1OC	0	-4	.	.	.	.	.	.	.
O=C(c1cc2n(n1)C(C(F)(F)F)CC(c1ccc(Cl)cc1)N2)N1CCCC1 (stereo not drawn)	-3	-13	3	7	-9	57*	18	4	-9
CCOC1=C2CN(S(=O)(=O)c3ccccc3)[C@@H](c3ccccc3)C[C@H]2[C@H]2C(=O)N(c3ccccc3)C(=O)[C@H]2C1	-12	-5	.	.	.	.	.	.	.
COc1cc(OC)c(OC)cc1/C=N/n1c(COc2ccccc2)n[nH]c1=S	8	-11	13	2	-18	57*	25	18	-21
C[N+](C)(CCOc1ccccc1)Cc1ccccc1	10	6	-1	-1	13	10	.	.	.
Nc1nc(SCC(=O)Nc2cccc(Oc3ccccc3)c2)n[nH]1	-27	-18	-19	-2	2	53	20	2	-5
CCOc1ccc(NC(=O)CCNC(=O)C2CCN(S(=O)(=O)c3ccccc3)CC2)cc1	3	16	-11	-4	5	57*	14	26*	-26
COc1ccccc1C(=O)N/C(=C\c1ccc(Br)cc1)C(=O)NCC(=O)O	-11	0	-17	-1	-2	97*	14	0	13
COc1ccc2[nH]c(=O)c(CN(C(=O)c3cccnc3)c3ccc(C)cc3)cc2c1	0	-17	3	-7	10	83*	17	5	-7
COC(=O)c1cc(=O)nc(NN=Cc2ccc(OC)cc2)s1	.	.	-3	5	8	.	.	.	.
NS(=O)(=O)c1ccc(CCNCc2cc(Br)ccc2OCc2ccccc2)cc1	4	-7	9	7	20	55*	31	4	-10
Nc1nc(Cl)cc(N2CCC(c3cc(-c4ccc(Cl)cc4)n[nH]3)CC2)n1	14	10	21	25	-32	74*	78*	19	68*
O=C(C1CCCCC1)N1CCN(c2ccnc3cc(Cl)ccc23)CC1	24	18	23	30	-3	53	57*	14	-17
COCCCNC(=O)C[C@H]1C[C@@]2(C(=O)OC)C(=C[C@H](C(C)C)O[C@@H]2C2CC2)N(Cc2ccccc2)C1=O	6	11	.	.	.	.	.	.	.
O=[N+]([O-])c1ccc(S(=O)(=O)NCCN2CCOCC2)cc1	11	2	2	1	0	9	.	.	.
COc1ccc(OC)c(/C=C2\SC(N3CCCC(C)C3)=NC2=O)c1 (stereo not drawn)	20	-46	-1	7	-11	64*	14	12	-22
SMILES	COUP-TFII inh	NCOA2 inhibitor	NCOA1 inh	SRC3 inh	LRH-1 inv ag	Gli-Sufu antag	Gli-Sufu confirm	SufuKO cytotox	Wnt3a counter
COc1ccccc1C(=O)NCCC(=O)Nc1nc2ccccc2[nH]1	-16	-17	-8	-18	17	-7	.	.	.
COc1cc(C2C(C#N)=C(C)NC3=C2C(=O)c2ccccc23)cc(OC)c1OC (stereo not drawn)	-6	15	6	20	32	50	58*	55*	14
O=C(CSc1nnc(-c2ccncc2)n1-c1ccccc1)Nc1ccc2c(c1)OCCO2	1	22	.	.	.	.	.	.	.
COc1ccc(-c2noc(CCC(=O)NC3CCCCCC3)n2)cc1	-13	-21	4	-7	-3	9	.	.	.
O=C(NCCc1ccccc1)C(c1cccs1)N(C(=O)c1csnn1)C1CC1 (stereo not drawn)	-4	20	19	6	-15	-8	.	.	.
COC(=O)[C@]12C[C@H](CC(=O)NCc3cccc(C(F)(F)F)c3)C(=O)N(CCC3=CCCCC3)C1=C[C@H](C(C)(C)C)O[C@@H]2C	-9	1	.	.	.	.	.	.	.
COCCCNC(=O)Cn1nc(Cc2ccncc2)c2ccccc2c1=O	-20	7	.	.	.	.	.	.	.
CC(=O)Nc1ccc(S(=O)(=O)N2CCC(C(N)=O)(N3CCCCC3)CC2)cc1	-6	-38	-103	-8	9	55*	30	-1	14
CCc1ccccc1NC(=O)C1CCCN1S(=O)(=O)c1ccc(-c2ccc(=O)[nH]n2)s1 (stereo not drawn)	2	-4	-7	-4	-5	44	.	.	.
CCCCNC(=O)CNC(=O)c1nn(-c2ccc(OC)cc2OC)c(=O)c2ccccc12	6	-20	-7	16	6	8	.	.	.
Cn1c(=O)c2c(nc(NCc3ccco3)n2Cc2ccc(Cl)cc2Cl)n(C)c1=O	5	-6	5	-4	-5	67*	67*	29*	20
CC(C)CCN1C(=O)c2cccc3c(N)ccc(c23)C1=O	-3	-36	-48	-38	-69	-49	.	.	.
COC(=O)C1=C(C)N(C)C(=NCc2cccc(C(F)(F)F)c2)NC1c1ccccc1C(F)(F)F (stereo not drawn)	8	8	.	.	.	.	.	.	.
COc1cc(CCNC(=O)c2ccccc2NC(=O)C2=C(C)OCCS2)cc(OC)c1OC	18	-5	6	8	15	99*	18	-1	12
COc1cccc(/C=N/NC(=O)c2ccc([N+](=O)[O-])cc2Cl)c1O	2	7	14	32	-40	64*	28	9	14
Cc1nn(Cc2noc(C(=O)NCC3CCCO3)n2)c(C)c1Br (stereo not drawn)	-6	5	-17	-50	6	-1	.	.	.
O=C(CCCN1C(=O)/C(=C/c2ccccc2Cl)SC1=S)NNC(=O)c1ccncc1	37	58*	32	36	18	6	.	.	.
C=CCn1c(O)c(N=NC(=S)Nc2cccc(C)c2)c2ccccc21	-3	21	-5	25	11	53	57*	26*	-22
